Measurements published in PubChem BioAssay (EPA / NIEHS).
Inconclusive results are not listed. Calls of active or inactive are those of the source. The calls were made as follows, unless noted: active = hit-call score of the fitted dose curve at least 0.9, where 1 is the maximum; inconclusive = response in the unintended direction; inactive = score below 0.9.

Experiments:
[1] = ATG_TCF_b_cat_CIS: Attagene CIS-FACTORIAL HepG2 Assay for human T-Cell-Factor with beta-catenin (TCF/b-cat) (AID 2282965; active = hit-call score of the fitted dose curve at least 0.9, where 1 is the maximum; inactive = score below 0.9); conditions: HepG2 TCF/beta-catenin cis-reporter transcription, actives raise or lower the signal
How it was run: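 HepG2 cells transiently transfected with multiple cis-promoter-regulated reporter transcription units, so endogenous transcription factor activity is measured. Reporter mRNA read 24 hours after dosing by RT-PCR, fluorescent labelling and capillary electrophoresis; bidirectional fitting against DMSO.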

[2] = ATG_TAL_CIS: Attagene CIS-FACTORIAL HepG2 Assay for human TAL Basal Promoter (AID 2282966; active = hit-call score of the fitted dose curve at least 0.9, where 1 is the maximum; inactive = score below 0.9;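 also: background control endpoint measuring basal TAL promoter reporter mRNA not a specific factor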); conditions: HepG2 Attagene cis-factorial TAL promoter reporter; actives raise or lower the signal
How it was run: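 Transiently transfected HepG2 (cis-regulated reporter units), 24 h treatment, mRNA read by fluorescent CE after RT-PCR; bidirectional fit, DMSO baseline.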

[3] = ATG_TGFb_CIS: Attagene CIS-FACTORIAL HepG2 Assay for human Transforming Growth Factor (TGF) (AID 2282967; active = hit-call score of the fitted dose curve at least 0.9, where 1 is the maximum; inactive = score below 0.9); conditions: HepG2 Attagene CIS TGFb reporter, mRNA transcription; actives raise or lower the signal
How it was run: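 Cells were dosed for 24 hours, after which total RNA was reverse-transcribed and reporter sequences amplified, labeled and sized by capillary electrophoresis. Activity was fitted in both directions against DMSO.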

[4] = ATG_VDRE_CIS: Attagene CIS-FACTORIAL HepG2 Assay for human Vitamin D Receptor Element (VDRE) (AID 2282968; active = hit-call score of the fitted dose curve at least 0.9, where 1 is the maximum; inactive = score below 0.9); conditions: HepG2 VDRE cis-reporter transcription, actives raise or lower the signal
How it was run: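 Transfected HepG2 reporter cells, chemical treatment 24 h. RNA isolated, cDNA amplified with reporter-specific primers, products analysed by capillary electrophoresis. Endpoint fitted in both directions versus DMSO.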

[5] = target: Nuclear receptor subfamily 1 group I member 3 (Homo sapiens) (UniProt Q14994); test: ATG_CAR_TRANS: Attagene TRANS-FACTORIAL HepG2 Assay for human Constitutive Androstane Receptor (CAR) (AID 2282969); conditions: HepG2 Attagene TRANS-FACTORIAL CAR reporter;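 also: activators raise reporter mRNA above DMSO so AC50 marks induction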
How it was run: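 Steps: transient transfection of HepG2 with multiple GAL4-UAS reporter units; 24 h compound incubation; RNA isolation, RT-PCR, 6-FAM primer extension, HpaI digest; capillary electrophoresis. Gain-of-signal relative to DMSO negative control.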

[6] = target: Estrogen receptor (Homo sapiens) (UniProt P03372); test: ATG_ERa_TRANS: Attagene TRANS-FACTORIAL HepG2 Assay for human Estrogen Receptor alpha (ERa) (AID 2282970); conditions: HepG2 Attagene TRANS ERa GAL4 reporter, mRNA
How it was run: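 One of 30 multiplexed endpoints from a HepG2 TRANS system, this one reports ERa-Gal4-driven reporter mRNA. Transcripts were quantified 24 hours post-dosing by fluorescent RT-PCR and capillary electrophoresis, with activity scored as induction over DMSO.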

[7] = target: X-box-binding protein 1 (Homo sapiens) (UniProt P17861); test: ATG_Xbp1_CIS: Attagene CIS-FACTORIAL HepG2 Assay for human X-box Binding Protein 1 (XBP1) (AID 2282972; active = hit-call score of the fitted dose curve at least 0.9, where 1 is the maximum; inactive = score below 0.9); conditions: HepG2 XBP1 cis-element reporter, Attagene multiplex; actives raise or lower the signal
How it was run: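 Reporter transcripts were quantified by RT-PCR with fluorescent primer extension and capillary electrophoresis after 24 h chemical exposure. Cells: transiently transfected HepG2 carrying cis-regulated reporter constructs; data fitted bidirectionally relative to DMSO.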

[8] = ATG_M_19_TRANS: Attagene TRANS-FACTORIAL HepG2 Assay for M19 Transcription Factor (Internal Marker) (AID 2282974); conditions: HepG2 Attagene TRANS-FACTORIAL M19 internal marker reporter
How it was run: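 Using RT-PCR and capillary electrophoresis, reporter mRNA from transiently transfected human HepG2 cells was quantified following 24 h exposure; activity was fitted in the positive direction against DMSO.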

[9] = ATG_GAL4_TRANS: Attagene TRANS-FACTORIAL HepG2 Assay for GAL4 (Internal Marker) (AID 2282976); conditions: HepG2 Attagene TRANS GAL4 internal marker reporter
How it was run: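 HepG2 cells transiently transfected with multiplexed GAL4-UAS reporter constructs were dosed for 24 h. Reporter mRNA was measured by RT-PCR, 6-FAM primer extension, HpaI digestion and capillary electrophoresis, and gain of signal was fitted relative to DMSO.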

[10] = target: Oxysterols receptor LXR-beta (Homo sapiens) (UniProt P55055); test: ATG_LXRb_TRANS: Attagene TRANS-FACTORIAL HepG2 Assay for human Liver X Receptor beta (LXRb) (AID 2282981); conditions: HepG2 Attagene TRANS GAL4-LXRb reporter, mRNA
How it was run: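 Liver-derived HepG2 cells transfected with Gal4-responsive reporters were dosed for 24 h. Activation was scored as rise in reporter mRNA, by RT-PCR and capillary electrophoresis, above DMSO baseline.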

[11] = target: Hepatocyte nuclear factor 4-alpha (Homo sapiens) (UniProt P41235); test: ATG_HNF4a_TRANS: Attagene TRANS-FACTORIAL HepG2 Assay for human Hepatocyte Nuclear Factor 4 alpha (HNF4a) (AID 2282982); conditions: HepG2 HNF4a transactivation reporter, mRNA readout
How it was run: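 Using HepG2 liver cells transfected with GAL4-UAS reporter units, chemical-induced mRNA increases were assessed after 24 hours. Fluorescent RT-PCR fragments were separated by capillary electrophoresis and compared with DMSO negative controls.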

[12] = ATG_M_06_TRANS: Attagene TRANS-FACTORIAL HepG2 Assay for M06 Transcription Factor (Internal Marker) (AID 2282983); conditions: HepG2 Attagene TRANS M06 internal marker reporter;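 also: reporter transcript level by RT-PCR then capillary electrophoresis fluorescence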
How it was run: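 In this multiplexed HepG2 system, compounds are incubated 24 h with cells carrying GAL4-UAS reporter units. Reporter RNA is amplified and resolved by capillary electrophoresis, and induction is scored against DMSO.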

[13] = ATG_M_32_TRANS: Attagene TRANS-FACTORIAL HepG2 Assay for M32 Transcription Factor (Internal Marker) (AID 2282984); conditions: HepG2 Attagene TRANS M32 internal marker reporter;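 also: transcript level of a background control reporter unit measured by RT-PCR and capillary electrophoresis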
How it was run: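 Fluorescence-detected mRNA induction, HepG2 liver cells, 24 h after dosing. Multiple GAL4-UAS reporter units introduced by transient transfection; background-control endpoint analysed for gain of signal against DMSO.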

[14] = target: Transcriptional activator Myb (Homo sapiens) (UniProt P10242); test: ATG_Myb_CIS: Attagene CIS-FACTORIAL HepG2 Assay for human Myeloblastosis (Myb) Proto-Oncogene Transcription Factor (AID 2282986; active = hit-call score of the fitted dose curve at least 0.9, where 1 is the maximum; inactive = score below 0.9); conditions: HepG2 Attagene CIS-FACTORIAL Myb reporter transcription; actives raise or lower the signal
How it was run: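 In this HepG2 transient-transfection format, cis-regulated reporter mRNA is quantified 24 h post-dosing by RT-PCR with capillary electrophoresis, fitted bidirectionally to DMSO baseline.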

[15] = target: Steroid hormone receptor ERR1 (Homo sapiens) (UniProt P11474); test: ATG_ERRa_TRANS: Attagene TRANS-FACTORIAL HepG2 Assay for human Estrogen-Related Receptor alpha (ERRa) (AID 2282971); conditions: HepG2 Attagene TRANS reporter, ERRa transactivation
How it was run: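 HepG2 cells transiently transfected with multiplexed GAL4-UAS reporter units reading chimeric ERRa-Gal4 activity; 24 h compound exposure. Reporter mRNA measured by RT-PCR, 6-FAM labelling, HpaI digest and capillary electrophoresis; gain of signal fitted versus DMSO baseline.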

[16] = target: Estrogen-related receptor gamma (Homo sapiens) (UniProt P62508); test: ATG_ERRg_TRANS: Attagene TRANS-FACTORIAL HepG2 Assay for human Estrogen-Related Receptor gamma (ERRg) (AID 2282977); conditions: HepG2 Attagene TRANS reporter, ERRg transactivation;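 also: hits increase reporter signal over DMSO so potencies reflect activators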
How it was run: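 Readout: fluorescent reporter-mRNA fragments resolved by capillary electrophoresis after RT-PCR and HpaI cut. Cells: transiently transfected HepG2 carrying GAL4-UAS reporters driven by exogenous NR-Gal4 chimeras, dosed 24 h. Activity fitted upward relative to DMSO baseline.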

[17] = target: Glucocorticoid receptor (Homo sapiens) (UniProt P04150); test: ATG_GR_TRANS: Attagene TRANS-FACTORIAL HepG2 Assay for human Glucocorticoid Receptor (GR) (AID 2282978); conditions: HepG2 Attagene TRANS GR reporter, mRNA transcription;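 also: activators score as hits since higher reporter transcript over DMSO is fitted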
How it was run: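 Exogenous NR-GAL4 fusion activity was assessed through induced GAL4-UAS reporter transcripts in transfected human HepG2 cells, quantified after 24 h by RT-PCR and fluorescent capillary electrophoresis with DMSO as baseline.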

[18] = target: Bile acid receptor (Homo sapiens) (UniProt Q96RI1); test: ATG_FXR_TRANS: Attagene TRANS-FACTORIAL HepG2 Assay for Farnesoid X Receptor (FXR) (AID 2282979); conditions: HepG2 Attagene TRANS FXR-GAL4 reporter transcription;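 also: hits raise reporter mRNA above DMSO so AC50 marks FXR activation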
How it was run: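 HepG2 cells transiently transfected with reporter constructs in which a chimeric FXR-GAL4 protein drives a GAL4-UAS reporter; 24 h compound exposure. Reporter mRNA measured by RT-PCR, FAM labelling, HpaI digestion and capillary electrophoresis; gain-of-signal versus DMSO.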

[19] = target: Oxysterols receptor LXR-alpha (Homo sapiens) (UniProt Q13133); test: ATG_LXRa_TRANS: Attagene TRANS-FACTORIAL HepG2 Assay for human Liver X Receptor alpha (LXRa) (AID 2282980); conditions: HepG2 Attagene TRANS reporter, LXRa transactivation
How it was run: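 HepG2 cells were transiently transfected with multiplexed reporter units driven by chimeric LXRa–GAL4 fusion proteins, then dosed for 24 h. Reporter mRNA was quantified by RT-PCR, fluorescent labelling and capillary electrophoresis; gain of signal fitted against DMSO baseline.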

[20] = target: Nuclear receptor subfamily 4 group A member 2 (Homo sapiens) (UniProt P43354); test: ATG_NURR1_TRANS: Attagene TRANS-FACTORIAL HepG2 Assay for human Nuclear Receptor Related Protein 1 (NURR1) (AID 2282985); conditions: HepG2 Attagene TRANS reporter, mRNA readout
How it was run: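 Chimeric NR-Gal4 proteins were expressed in human HepG2 cells bearing GAL4-UAS reporter units, and induced reporter mRNA was quantified 24 h post-dosing by RT-PCR and capillary electrophoresis.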

Measured: AC50

Sequence of Transcriptional activator Myb (Homo sapiens) (P10242 whole entry, looked up): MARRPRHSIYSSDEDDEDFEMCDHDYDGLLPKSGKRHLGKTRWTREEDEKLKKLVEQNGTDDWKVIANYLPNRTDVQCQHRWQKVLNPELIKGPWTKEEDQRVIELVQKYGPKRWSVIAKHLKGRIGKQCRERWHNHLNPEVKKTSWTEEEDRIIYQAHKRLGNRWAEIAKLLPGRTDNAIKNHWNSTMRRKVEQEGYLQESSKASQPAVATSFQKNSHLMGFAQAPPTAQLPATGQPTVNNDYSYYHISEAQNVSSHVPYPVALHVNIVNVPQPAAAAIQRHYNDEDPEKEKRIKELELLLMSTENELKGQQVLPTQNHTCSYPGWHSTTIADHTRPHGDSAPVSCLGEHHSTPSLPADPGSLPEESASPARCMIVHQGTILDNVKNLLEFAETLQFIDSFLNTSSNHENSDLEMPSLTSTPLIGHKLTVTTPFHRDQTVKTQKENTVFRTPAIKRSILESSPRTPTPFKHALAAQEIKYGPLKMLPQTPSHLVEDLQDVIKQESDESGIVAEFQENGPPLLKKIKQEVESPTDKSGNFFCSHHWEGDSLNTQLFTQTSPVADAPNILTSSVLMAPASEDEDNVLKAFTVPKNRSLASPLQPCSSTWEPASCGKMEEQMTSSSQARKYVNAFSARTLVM
Sequence of Hepatocyte nuclear factor 4-alpha (Homo sapiens) (P41235 whole entry, looked up, the tested form may be a part): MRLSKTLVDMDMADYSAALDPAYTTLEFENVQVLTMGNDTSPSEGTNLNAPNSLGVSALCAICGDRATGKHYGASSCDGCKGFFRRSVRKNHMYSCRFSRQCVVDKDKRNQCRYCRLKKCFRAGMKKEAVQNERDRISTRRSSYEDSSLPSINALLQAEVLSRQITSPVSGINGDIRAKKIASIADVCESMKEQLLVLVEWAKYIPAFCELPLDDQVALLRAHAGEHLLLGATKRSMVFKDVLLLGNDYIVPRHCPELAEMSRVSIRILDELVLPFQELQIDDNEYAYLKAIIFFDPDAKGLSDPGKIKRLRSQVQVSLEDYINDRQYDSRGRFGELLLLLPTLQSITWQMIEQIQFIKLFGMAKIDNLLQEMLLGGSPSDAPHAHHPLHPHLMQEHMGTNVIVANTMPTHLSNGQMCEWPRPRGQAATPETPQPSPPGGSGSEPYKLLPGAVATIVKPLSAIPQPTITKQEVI
Sequence of X-box-binding protein 1 (Homo sapiens) (P17861 whole entry, looked up): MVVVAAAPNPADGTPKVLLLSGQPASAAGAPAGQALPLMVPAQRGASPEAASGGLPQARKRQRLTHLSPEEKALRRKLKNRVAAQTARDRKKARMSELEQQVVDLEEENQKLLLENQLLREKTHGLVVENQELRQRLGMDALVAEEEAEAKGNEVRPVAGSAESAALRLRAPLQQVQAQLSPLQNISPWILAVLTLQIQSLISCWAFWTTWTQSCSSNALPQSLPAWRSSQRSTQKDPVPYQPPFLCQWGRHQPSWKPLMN
Sequence of Estrogen receptor (Homo sapiens) (P03372 whole entry, looked up, the tested form may be a part): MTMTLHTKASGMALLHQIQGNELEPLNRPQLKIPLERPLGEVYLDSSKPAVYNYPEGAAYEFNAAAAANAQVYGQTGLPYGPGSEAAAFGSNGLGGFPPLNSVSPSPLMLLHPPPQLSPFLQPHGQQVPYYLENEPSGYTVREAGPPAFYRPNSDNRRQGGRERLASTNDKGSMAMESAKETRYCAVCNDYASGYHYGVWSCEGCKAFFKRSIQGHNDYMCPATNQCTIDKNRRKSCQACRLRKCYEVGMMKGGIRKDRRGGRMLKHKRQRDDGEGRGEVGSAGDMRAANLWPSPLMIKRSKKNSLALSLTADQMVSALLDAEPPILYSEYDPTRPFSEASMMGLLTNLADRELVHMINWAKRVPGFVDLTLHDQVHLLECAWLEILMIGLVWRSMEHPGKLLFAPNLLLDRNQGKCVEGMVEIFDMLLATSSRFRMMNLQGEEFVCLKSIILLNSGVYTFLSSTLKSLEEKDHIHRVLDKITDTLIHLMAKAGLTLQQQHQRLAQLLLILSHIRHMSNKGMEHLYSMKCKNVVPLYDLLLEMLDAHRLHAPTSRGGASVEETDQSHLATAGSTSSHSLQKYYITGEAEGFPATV
Sequence of Bile acid receptor (Homo sapiens) (Q96RI1 whole entry, looked up, the tested form may be a part): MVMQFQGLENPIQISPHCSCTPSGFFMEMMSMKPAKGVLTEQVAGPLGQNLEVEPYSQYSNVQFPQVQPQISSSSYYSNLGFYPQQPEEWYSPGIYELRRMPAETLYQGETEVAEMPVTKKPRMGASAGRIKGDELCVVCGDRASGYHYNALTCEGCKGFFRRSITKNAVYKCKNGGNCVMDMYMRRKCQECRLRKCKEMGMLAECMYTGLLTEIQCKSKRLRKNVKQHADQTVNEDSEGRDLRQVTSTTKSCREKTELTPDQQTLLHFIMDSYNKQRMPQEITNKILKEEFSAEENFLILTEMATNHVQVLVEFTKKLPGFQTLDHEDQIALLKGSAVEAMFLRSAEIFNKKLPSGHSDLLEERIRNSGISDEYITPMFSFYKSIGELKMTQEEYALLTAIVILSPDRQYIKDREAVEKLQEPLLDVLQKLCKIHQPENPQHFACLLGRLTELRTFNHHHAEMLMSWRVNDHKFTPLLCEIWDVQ
Sequence of Oxysterols receptor LXR-beta (Homo sapiens) (P55055 whole entry, looked up, the tested form may be a part): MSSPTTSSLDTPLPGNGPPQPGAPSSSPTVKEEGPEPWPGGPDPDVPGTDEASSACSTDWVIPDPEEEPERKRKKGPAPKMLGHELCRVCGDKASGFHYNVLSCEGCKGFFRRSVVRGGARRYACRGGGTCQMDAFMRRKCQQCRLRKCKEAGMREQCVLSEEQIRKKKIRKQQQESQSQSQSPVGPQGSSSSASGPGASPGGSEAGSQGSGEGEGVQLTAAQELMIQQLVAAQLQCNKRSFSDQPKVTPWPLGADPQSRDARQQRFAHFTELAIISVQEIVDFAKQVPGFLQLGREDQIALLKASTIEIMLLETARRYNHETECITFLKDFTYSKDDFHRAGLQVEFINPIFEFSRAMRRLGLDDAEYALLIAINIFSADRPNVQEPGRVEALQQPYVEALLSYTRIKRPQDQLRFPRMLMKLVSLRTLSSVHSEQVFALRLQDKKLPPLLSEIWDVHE
Sequence of Glucocorticoid receptor (Homo sapiens) (P04150 whole entry, looked up, the tested form may be a part): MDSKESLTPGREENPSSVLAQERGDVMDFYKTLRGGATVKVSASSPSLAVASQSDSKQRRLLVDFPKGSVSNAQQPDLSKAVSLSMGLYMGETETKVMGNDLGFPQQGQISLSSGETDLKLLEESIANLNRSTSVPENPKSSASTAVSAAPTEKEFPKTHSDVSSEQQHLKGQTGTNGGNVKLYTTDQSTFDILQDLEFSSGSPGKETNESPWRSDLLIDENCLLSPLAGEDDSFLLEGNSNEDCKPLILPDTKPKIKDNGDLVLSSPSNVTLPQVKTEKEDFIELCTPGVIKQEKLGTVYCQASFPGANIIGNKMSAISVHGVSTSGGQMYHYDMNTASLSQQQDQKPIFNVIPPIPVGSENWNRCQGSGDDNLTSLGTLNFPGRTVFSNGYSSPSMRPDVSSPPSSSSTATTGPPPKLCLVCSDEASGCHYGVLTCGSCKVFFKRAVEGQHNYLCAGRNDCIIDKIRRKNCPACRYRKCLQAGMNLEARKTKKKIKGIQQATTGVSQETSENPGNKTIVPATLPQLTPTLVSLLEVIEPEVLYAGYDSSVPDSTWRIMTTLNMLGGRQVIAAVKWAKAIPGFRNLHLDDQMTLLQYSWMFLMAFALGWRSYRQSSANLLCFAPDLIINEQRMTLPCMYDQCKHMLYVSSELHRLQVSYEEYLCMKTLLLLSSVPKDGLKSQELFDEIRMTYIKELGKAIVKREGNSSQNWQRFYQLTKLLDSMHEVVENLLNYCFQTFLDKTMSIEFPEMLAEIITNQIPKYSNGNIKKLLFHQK
Sequence of Nuclear receptor subfamily 4 group A member 2 (Homo sapiens) (P43354 whole entry, looked up, the tested form may be a part): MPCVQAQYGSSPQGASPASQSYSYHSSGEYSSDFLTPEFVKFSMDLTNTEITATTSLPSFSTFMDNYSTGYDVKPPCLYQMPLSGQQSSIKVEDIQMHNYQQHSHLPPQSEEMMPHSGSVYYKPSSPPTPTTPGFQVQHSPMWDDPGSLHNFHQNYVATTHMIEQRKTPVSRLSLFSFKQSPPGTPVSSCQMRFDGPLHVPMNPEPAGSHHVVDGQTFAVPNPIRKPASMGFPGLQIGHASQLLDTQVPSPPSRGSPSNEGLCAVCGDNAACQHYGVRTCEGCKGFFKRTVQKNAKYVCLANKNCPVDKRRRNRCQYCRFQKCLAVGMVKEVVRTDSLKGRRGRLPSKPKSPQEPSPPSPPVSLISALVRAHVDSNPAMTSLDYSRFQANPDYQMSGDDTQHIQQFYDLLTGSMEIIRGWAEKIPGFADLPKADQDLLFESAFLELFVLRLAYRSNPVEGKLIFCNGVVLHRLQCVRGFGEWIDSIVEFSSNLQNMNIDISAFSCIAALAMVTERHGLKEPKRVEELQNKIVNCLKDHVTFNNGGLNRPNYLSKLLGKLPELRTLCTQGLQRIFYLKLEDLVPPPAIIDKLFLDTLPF
Sequence of Nuclear receptor subfamily 1 group I member 3 (Homo sapiens) (Q14994 whole entry, looked up, the tested form may be a part): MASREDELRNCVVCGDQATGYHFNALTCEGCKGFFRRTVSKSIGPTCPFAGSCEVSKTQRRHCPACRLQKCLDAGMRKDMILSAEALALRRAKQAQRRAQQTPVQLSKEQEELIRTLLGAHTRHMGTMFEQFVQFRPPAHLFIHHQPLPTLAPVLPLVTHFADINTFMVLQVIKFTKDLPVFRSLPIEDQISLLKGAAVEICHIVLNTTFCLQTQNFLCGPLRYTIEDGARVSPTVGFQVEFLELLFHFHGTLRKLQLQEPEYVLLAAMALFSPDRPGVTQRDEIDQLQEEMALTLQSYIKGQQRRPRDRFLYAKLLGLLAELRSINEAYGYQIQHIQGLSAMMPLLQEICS

C1COCCN1
not listed: [15] | [16] | [17] | [18] | [19] | [20]
inactive: all other assays above

C=CC(F)(F)C(F)(F)C(F)(F)C(F)(F)C(F)(F)C(F)(F)C(F)(F)C(F)(F)F
not listed: [5]
inactive: all other assays above

CCc1ccc(C(c2ccc(CC)cc2)C(Cl)Cl)cc1
active: [4] 2.84 µM | [6] 7.49 µM
not listed: [9] | [11] | [14] | [15] | [16] | [19] | [20]
inactive: all other assays above

FC(F)(Br)C(F)(F)C(F)(F)C(F)(F)C(F)(F)C(F)(F)Br
active: [6] 7.26 µM
not listed: [8] | [11] | [15] | [16]
inactive: all other assays above
